The values below come from PubChem BioAssay (Tox21).

Assay [1] addresses Thyrotropin receptor (Homo sapiens) (UniProt P16473). Description: qHTS assay to identify small molecule agonists of the thyroid stimulating hormone receptor (TSHR) signaling pathway (AID 1224843; calls by dose curve; also: nearly all actives have a fitted effect of over 45% in size). The procedure, abridged: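 Steps: seed 800 TSHR-HEK293 cells per well; add test compound and hold 30 min at ambient temperature; dispense cAMP-d2 then anti-cAMP cryptate; incubate 1 h at ambient; measure fluorescence intensity.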
Background: In qHTS, concentration-response curves come from the screen itself.

Assay [2] is described as follows: qHTS assay to identify small molecule agonists of H2AX (AID 1224845; active = well fitted activation curve with a large enough effect in the signal ratio in the repeat runs, not every such curve was filed as active; the % refers to the signal ratio). The procedure, abridged:
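Wild-type CHO-K1 cells, plated overnight, exposed 3hr at 37C to 15 concentrations (0.76% DMSO final). Lysed, then HTRF anti-pH2AX (S139) cryptate and anti-H2AX-d2 antibodies, 24 hr room temperature; 665/620 nm emission read.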

A short description of assay [3]: qHTS assay to identify small molecule agonists of H2AX - cell viability counter screen (AID 1224847; calls by dose curve; also: nearly all actives have a fitted effect of over 30% in size; also: potency is read from the fitted curve at half-maximal effect). The procedure, abridged:
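Cytotoxicity counter screen in wild-type CHO-K1 cells: a 3 hr compound treatment at 37C across 15 concentrations, followed by CellTiter-Glo luminescence to gauge viable cells.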

A short description of assay [4]: qHTS RealTime-Glo MT Cell Viability Assay in HepG2 cells - 24 hour (AID 1224867). Also: nearly all actives have a fitted effect of over 50% in size. The method, boiled down:
(§1)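 HepG2 cells were seeded at 600 cells/well together with NanoLuc luciferase and a cell-permeant prosubstrate, preincubated 5 h at 37 C/5% CO2, then pin-dosed with compounds in DMSO. Nonlytic luminescence from viable cells was read at each time point.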

Assay [5] can be described thus: qHTS RealTime-Glo MT Cell Viability Assay in HEK293 cells - 32 hour (AID 1224868). Also: nearly all actives have a fitted effect of over 50% in size. Also: potency is read from the fitted curve at half-maximal effect. The procedure, abridged: (§2)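 HEK293 cells were seeded at 600 cells/well together with NanoLuc luciferase and cell-permeant prosubstrate, preincubated 5 h at 37 C/5% CO2, then given compound in DMSO by pintool. Luminescence from viable-cell prosubstrate reduction was read repeatedly over 40 h.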

Assay [6] in a line: A CellTox Green Cytotoxicity Assay to monitor cytotoxicity in HEK293 cells - 0 hour (AID 1224869). Also: nearly all actives have a fitted effect of over 50% in size. The procedure, abridged:
(§3)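 Each value comes from one timepoint of a single continuous run in which HEK293 cells with CellTox Green were exposed to compound for up to 40 h at 37 C, dye fluorescence rising with cell death.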

A short description of assay [7]: qHTS RealTime-Glo MT Cell Viability Assay in HepG2 cells - 40 hour (AID 1224870). Also: nearly all actives have a fitted effect of over 50% in size. Also: potency is read from the fitted curve at half-maximal effect. The method, boiled down:
(§4)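 HepG2 cells (600/well) mixed with RealTime-Glo MT reagent, settled 5 h at 37 C/5% CO2 before compound addition. Nonlytic NanoLuc luminescence from viable-cell prosubstrate reduction read repeatedly during 40 h treatment at 37 C.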

Assay [8] can be described thus: A CellTox Green Cytotoxicity Assay to monitor cytotoxicity in HEK293 cells - 40 hour (AID 1224871). Also: nearly all actives have a fitted effect of over 45% in size. Also: potency is read from the fitted curve at half-maximal effect. The procedure, abridged:
as §3

The nature of assay [9]: qHTS RealTime-Glo MT Cell Viability Assay in HEK293 cells - 16 hour (AID 1224872). Also: nearly all actives have a fitted effect of over 50% in size. Also: potency is read from the fitted curve at half-maximal effect. The method, boiled down: as §2
Assay [10] is described as follows: qHTS RealTime-Glo MT Cell Viability Assay in HepG2 cells - 8 hour (AID 1224873). Also: nearly all actives have a fitted effect of over 55% in size. The procedure, abridged: as §4
Assay [11] in a line: qHTS RealTime-Glo MT Cell Viability Assay in HEK293 cells - 40 hour (AID 1224874). Also: nearly all actives have a fitted effect of over 50% in size. Also: potency is read from the fitted curve at half-maximal effect. The conditions noted are these: RealTime-Glo luminescence; max response: stronger effect = lower value. The method, boiled down: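 qHTS format; HEK293 cells with NanoLuc/prosubstrate reagent, 37 C/5% CO2 for 5 h pre-dosing; compounds 23 nL in DMSO; luminescence at each time point reflects viable cells.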

A short description of assay [12]: A CellTox Green Cytotoxicity Assay to monitor cytotoxicity in HEK293 cells - 24 hour (AID 1224875). Also: nearly all actives have a fitted effect of over 45% in size. Also: potency is read from the fitted curve at half-maximal effect. The procedure, abridged:
as §3

Assay [13] can be described thus: qHTS RealTime-Glo MT Cell Viability Assay in HepG2 cells - 32 hour (AID 1224877). Also: nearly all actives have a fitted effect of over 55% in size. Also: potency is read from the fitted curve at half-maximal effect. The method, boiled down: as §1
The nature of assay [14]: qHTS assay to identify small molecule agonists of the hypoxia (HIF-1) signaling pathway (AID 1224846; active = well fitted activation curve with a large enough effect in the signal ratio in the repeat runs, not every such curve was filed as active; the % refers to the signal ratio). The method, boiled down: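 Measured by blue/green FRET after loading CCF4-AM: beta-lactamase expressed from a hypoxia response element in ME-180 cells. Test agents were delivered in DMSO and left 17 hrs; cells had been plated 5 hrs earlier in low-serum (0.5% dialyzed FBS) medium.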

Assay [15] is described as follows: A CellTox Green Cytotoxicity Assay to monitor cytotoxicity in HepG2 cells - 24 hour (AID 1224878). Also: nearly all actives have a fitted effect of over 45% in size. Also: potency is read from the fitted curve at half-maximal effect. The method, boiled down: (§5)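 Continuous culture of HepG2 cells with a membrane-impermeant DNA dye; rising fluorescence marks dead cells. Compound exposure lasted up to 40 h at 37 C, with reads every 8 h from 0 h.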
Assay [16] is described as follows: A CellTox Green Cytotoxicity Assay to monitor cytotoxicity in HepG2 cells - 40 hour (AID 1224879). Also: nearly all actives have a fitted effect of over 40% in size. Also: potency is read from the fitted curve at half-maximal effect. The method, boiled down: as §5
A short description of assay [17]: qHTS assay to identify small molecule agonists of the hypoxia (HIF-1) signaling pathway - cell viability counter screen (AID 1224844; calls by dose curve; also: nearly all actives have a fitted effect of over 50% in size). The method, boiled down:
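Luminescent ATP content (CellTiter-Glo, 30 min, room temperature) served as the viability measure in HRE-bla ME-180 cells exposed to compounds for 17 hrs in low-serum medium (0.5% dialyzed FBS).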

Assay [18] in a line: qHTS assay to identify small molecule antagonists of the estrogen related receptor (ERR) signaling pathway from Tox21 library (AID 1224848). Also: nearly all actives have a fitted effect of over 50% in size. The method, boiled down:
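Luminescent reporter read-out (ONE-Glo) from NTP's ERR cell line after 18 h treatment at 37 C with DMSO-dissolved Tox21 compounds; cells pre-plated 6 h beforehand at 2,000 per well.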

The nature of assay [19]: qHTS assay to identify small molecule agonists of the estrogen related receptor (ERR) signaling pathway from Tox21 library (AID 1224849; calls by dose curve; also: nearly all actives have a fitted effect of over 15% in size). The conditions noted are these: ERR reporter cell line, ONE-Glo luciferase, 18 h; at 92.4 µM (top of the series) unless noted. The procedure, abridged: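 We plated ERR reporter cells, waited 6 h, added compounds in DMSO by pin tool and incubated them 18 h at 37 C. ONE-Glo was then added and luminescence read after 30 min.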

Assay [20] can be described thus: A CellTox Green Cytotoxicity Assay to monitor cytotoxicity in HepG2 cells - 16 hour (AID 1224876). Also: nearly all actives have a fitted effect of over 45% in size. Also: potency is read from the fitted curve at half-maximal effect. The method, boiled down:
as §5

The structures appear in SMILES notation. Values without a mark were called inactive. Records with an inconclusive call do not appear. Active and inactive are the calls of the source. Unless noted, calls follow the shape of the dose curve; as a rule, active = well fitted curve in the direction sought with a large enough effect in the repeat runs; inconclusive = weak or mixed curves; inactive = no such curve, though single readings can be large; an effect the other way counts as inactive or inconclusive.
% is scaled to controls: 0 for no effect and ±100 for the full control effect.

Chain of Thyrotropin receptor (Homo sapiens) (P16473 whole entry, looked up): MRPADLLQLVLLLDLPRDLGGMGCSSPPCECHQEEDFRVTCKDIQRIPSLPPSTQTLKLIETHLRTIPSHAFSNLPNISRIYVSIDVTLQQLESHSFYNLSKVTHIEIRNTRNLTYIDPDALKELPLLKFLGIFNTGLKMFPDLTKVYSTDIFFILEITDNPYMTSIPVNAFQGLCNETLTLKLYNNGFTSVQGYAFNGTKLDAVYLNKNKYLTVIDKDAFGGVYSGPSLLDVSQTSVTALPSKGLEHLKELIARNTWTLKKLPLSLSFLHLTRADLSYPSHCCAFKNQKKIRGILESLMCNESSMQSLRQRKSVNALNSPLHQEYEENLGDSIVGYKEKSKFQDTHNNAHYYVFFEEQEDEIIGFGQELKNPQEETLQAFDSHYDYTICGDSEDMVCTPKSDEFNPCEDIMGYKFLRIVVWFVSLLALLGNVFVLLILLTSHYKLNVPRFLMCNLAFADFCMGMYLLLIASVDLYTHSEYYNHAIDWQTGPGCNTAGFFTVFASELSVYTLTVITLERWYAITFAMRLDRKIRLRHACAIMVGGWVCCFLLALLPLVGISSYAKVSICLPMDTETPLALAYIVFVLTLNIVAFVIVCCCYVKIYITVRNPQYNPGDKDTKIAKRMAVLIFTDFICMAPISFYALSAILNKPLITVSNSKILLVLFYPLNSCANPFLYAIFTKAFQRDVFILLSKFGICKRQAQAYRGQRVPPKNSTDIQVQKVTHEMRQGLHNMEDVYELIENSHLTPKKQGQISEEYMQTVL

As to `CCCCCCCCCCCCCOS(=O)(=O)O`, the Potency result in assay [1], in assay [2], in [3], in assay [4], in [5] and in assay [6] was “inactive” each time. In addition, the Potency result in [7], in [8], in assay [9], in assay [10] and in assay [13] was “inactive” each time. The max response in [11] is -4.56%. The Potency in assay [12] was 24.5 µM (active).
With `O=C1NC(=O)c2cccc3cccc1c23`, the Potency entry in assay [1], in assay [3], in [4], in assay [5], in [6] and in assay [7] was “inactive” throughout. Also, the Potency result in assay [8], in [9], in assay [10], in assay [12], in assay [13] and in assay [15] was “inactive” throughout. In addition, in [16], the Potency entry was “inactive”. For the same compound, the compound was called inactive in assay [14]. Also, the max response in assay [11] was -4.43%.
As to `CC(C)COC(=O)COc1cc(Cl)c(Cl)cc1Cl`, the Potency result in assay [17], in [2], in assay [3], in assay [18], in [4] and in assay [5] was “inactive” each time. Also, the Potency result in assay [6], in [7], in assay [8], in assay [9], in assay [10] and in assay [12] was “inactive” in each case. For the same compound, the Potency entry in assay [20], in assay [13], in assay [15] and in [16] was “inactive” throughout. In addition, the call in assay [14] was inactive. The activity change, positive = activation in assay [19] was -0.133%. For the same compound, the max response in assay [11] is -15.9%.
As to `CCN(CC)CCOc1ccccc1C(=O)CCc1ccccc1`, the Potency result in assay [1], in assay [3], in [4], in assay [6], in assay [7] and in [8] was “inactive” in each case. Also, the Potency result in assay [10], in assay [12], in [20], in assay [13], in assay [15] and in assay [16] was “inactive” in each case. Besides, in assay [14], the compound was classed as inactive. For the same compound, the Potency in assay [9] and in assay [11] was 10.7 µM (active) in each case.
As to `CN(C)CC/C=C1\c2ccccc2Sc2ccc(Cl)cc21`, the Potency entry in [1] and in assay [6] was “inactive” each time. Moreover, the Potency in assay [3] was 49.2 µM (active); in assay [5], 23.9 µM (active); in assay [7] it was 23.9 µM (active); in assay [8], 23.9 µM (active); in [11], 23.9 µM (active); in assay [12] it was 26.8 µM (active). Moreover, the Potency in [20] was 21.3 µM (active); in assay [13], 23.9 µM (active); in [15] it was 21.3 µM (active); in assay [16], 21.3 µM (active). In assay [19], the activity change, positive = activation was -17.7% [at 42.5 µM].
For `BrC(Br)C(Br)Br`, the Potency entry in assay [1], in assay [3], in [5], in [6], in [7] and in [8] was “inactive” throughout. Besides, the Potency result in [9], in assay [10], in assay [12], in [20], in [13] and in [15] was “inactive” in each case. Also, the Potency entry in assay [16] was “inactive”. In [14], the outcome was inactive. Besides, in [11], the max response is -12.1%.
With `ClC1=C(Cl)C1(Cl)Cl`, the Potency entry in [1], in assay [2], in assay [3], in assay [18], in assay [4] and in assay [5] was “inactive” in each case. Also, the Potency result in [6], in assay [9], in assay [10], in assay [12], in assay [20] and in assay [13] was “inactive” in each case. Also, the Potency result in assay [15] and in [16] was “inactive” in each case. For the same compound, in [11], the max response is -7.96%.
With `CC[C@H]1OC(=O)[C@H](C)[C@@H](O[C@H]2C[C@@](C)(OC)[C@@H](O)[C@H](C)O2)[C@H](C)[C@@H](O[C@@H]2O[C@H](C)C[C@H](N(C)C)[C@H]2O)[C@](C)(O)C[C@@H](C)C(=O)[C@H](C)[C@@H](O)[C@]1(C)O`, the Potency result in assay [1], in assay [2], in assay [3], in [4], in assay [5] and in [6] was “inactive” each time. Also, the Potency result in assay [7], in assay [8], in [9], in assay [10], in [12] and in [20] was “inactive” each time. For the same compound, the Potency result in assay [13], in assay [15] and in [16] was “inactive” each time. For the same compound, the max response in assay [11] is -19.4%.
